HP1b binding inh: blocks HP1-beta chromodomain binding to methylated histone tails; P83916; AlphaScreen HP1-beta / biotin-H3K9me3 peptide binding; Potency, µM (titrated, usually from 114 µM), for the others: at the highest dose activity change, negative = inhibition, actives largely listed as inhibitors; actives 0.56% (n = 390,000); AID 540317; also: nearly all actives have a fitted effect of over 70% in size
Target sequence (P83916 whole entry, looked up): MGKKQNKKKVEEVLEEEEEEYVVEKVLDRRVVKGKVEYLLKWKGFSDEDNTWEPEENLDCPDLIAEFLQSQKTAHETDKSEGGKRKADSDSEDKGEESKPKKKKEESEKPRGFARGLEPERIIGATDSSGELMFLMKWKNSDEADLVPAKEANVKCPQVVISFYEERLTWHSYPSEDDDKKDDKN
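AlphaScreen: HP1-beta (50 nM) preformed 30 min with biotin-H3(1-18)K9me3 peptide (50 nM) in PBS pH 7.4, 0.01% Tween-20. Compound added for 30 min at RT, then streptavidin donor/nickel chelate acceptor beads (10 ug/mL) for 30 min.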
Sfp inh: inhibitors of Bacillus subtilis Sfp phosphopantetheinyl transferase. Q9F4F7. actives 3.5% (n = 310,000). Biochemical Sfp PPTase activity, qHTS. AID 1490. Potency, µM, for inactives: largest response in the series, negative = inhibition, hits mostly inhibitors;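 also: the enzyme is Sfp with the accession as filed and its product quenches rhodamine fluorescence; 0% = enzyme reaction without inhibitor and -100% = no enzyme wells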
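Fluorescence-quenching assay with 15 nM Sfp, 5 uM rhodamine-CoA and 12.5 uM BHQ-2-labelled ybbR peptide in pH 7.6 Hepes/MgCl2 buffer. Enzyme was pre-incubated with compound for 15 min at room temperature. Rate was taken from the 30-min fluorescence change (525/598 nm).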
BAZ2B inh: BAZ2B (human) inhibition; actives 4.4% (n = 360,000); AID 504333; Q9UIF8; Potency, µM (doses to about 114 µM), for the others: top-dose activity change, negative = inhibition, actives largely listed as inhibitors; AlphaScreen BAZ2B-H3K14Ac peptide displacement; also: % is scaled to controls: 0 for no effect and ±100 for the full control effect; nearly all actives have a fitted effect of over 60% in size
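AlphaScreen displacement of biotin-H3(5-23)K14Ac peptide (50 nM final) from BAZ2B (50 nM final) in PBS pH 7.4, 0.01% Tween-20; complex preformed 30 min RT, then compounds (top 110 uM) 30 min RT, beads 20 min dark.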
L3MBTL1 block: inhibitors of human L3MBTL1; actives 0.66% (n = 230,000); AID 485360; Potency, µM (doses to about 57.1 µM), without a hit: top-dose activity, negative = inhibition, actives largely listed as inhibitors; AlphaScreen L3MBTL1–H3K9me1 peptide binding; also: % is scaled to controls: 0 for no effect and ±100 for the full control effect; nearly all actives have a fitted effect of over 60% in size
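First, the protein-peptide complex forms for 30 min at room temperature (L3MBTL1 50 nM, biotinylated H3K9me1 peptide 75 nM). Next, compounds are pin-transferred and incubated 30 min. Finally, AlphaScreen beads are added and read after 30 min.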
G9a block: inhibitors of human histone lysine methyltransferase G9a; Q96KQ7; G9a H3K9 monomethylation, AlphaScreen, 2 h; Potency, µM (titrated, usually from 102 µM), inactives show at the highest dose activity, negative = inhibition, most hits filed as inhibitors; actives 8.8% (n = 350,000); AID 504332; also: % is scaled to controls: 0 for no effect and ±100 for the full control effect; nearly all actives have a fitted effect of over 75% in size
Target sequence (Q96KQ7 913-1193 limits assumed): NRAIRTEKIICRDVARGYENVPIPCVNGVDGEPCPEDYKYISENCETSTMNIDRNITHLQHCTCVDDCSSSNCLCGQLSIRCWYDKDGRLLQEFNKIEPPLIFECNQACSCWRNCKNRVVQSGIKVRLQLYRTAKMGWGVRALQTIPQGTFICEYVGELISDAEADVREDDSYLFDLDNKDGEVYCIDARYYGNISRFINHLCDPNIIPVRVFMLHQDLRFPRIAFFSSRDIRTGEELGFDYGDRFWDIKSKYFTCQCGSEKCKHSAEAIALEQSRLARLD
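Signal arises when biotinylated H3K9 peptide, once monomethylated, bridges streptavidin donor and antibody-captured acceptor beads. Enzyme at 20 nM was preincubated 15 min with test compounds; peptide 500 nM and SAM 20 uM then reacted for 2 h.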
JMJD2A Tudor: inhibitors of human JMJD2A Tudor domain | AlphaScreen JMJD2A-Tudor / H3K4me3 peptide binding | O75164 | Potency, µM (titrated, usually from 114 µM), for inactives: at the top dose activity change, negative = inhibition, usual class: inhibitors | actives 4.4% (n = 390,000) | AID 504339; also: % is scaled to controls: 0 for no effect and ±100 for the full control effect; nearly all actives have a fitted effect of over 50% in size
* = called active by the depositor; ? = inconclusive; / = no result given; [ ] = another dose, or the depositor's remark. Hits are enriched below; roughly 12% of the tested compounds scored in any of these assays. Calls follow the shape of the dose curve; as a rule, active = well fitted curve in the direction sought with a large enough effect; inconclusive = small, poorly fitted or top-dose-only effect, or another doubt; inactive = no such curve, though single readings can be large; an effect the other way counts as inactive or inconclusive. Potency is read from the fitted curve at half-maximal effect.

SMILES	HP1b binding inh	Sfp inh	BAZ2B inh	L3MBTL1 block	G9a block	JMJD2A Tudor
COc1ccc(-c2nc(-c3ccccc3)c(-c3cc([N+](=O)[O-])ccc3C)[nH]2)cc1OC	?	4%	45µM*	/	?	-18%[11.4 µM]
CCOC(=O)c1c(CSc2ccccc2)n(C)c2ccc(O)c(CN3CCN(C)CC3)c12	-16%	-10%	?	?	/	45µM*
CCn1cc(C(=O)Nn2cnnc2)c(=O)c2ccc(C)nc21	23%	-6%	-32%	0%	50µM*	?
CCOC(=O)c1sc2nc3c(SCC(=O)O)cc(C(=O)c4ccccc4O)cn3c(=O)c2c1C	?	1%	16µM*	?	32µM*	10µM*
CCN(CC)c1nc2c(S(=O)(=O)c3ccc(C)cc3)nnn2c2ccsc12	11%	/	-27%	/	-31%[59 µM]	-15%
CC(C)=NNc1nc2sc3c(c2c(=O)[nH]1)CC(C)(C)OC3	43%	16µM*	7%	15%	?	-24%
Cc1ccc2oc(-c3ccc(C)c(NC(=O)C(C)(C)Oc4ccc(Cl)cc4)c3)nc2c1	18%	/	-8%	/	-1%[59 µM]	-13%
CCCNC(=S)N1CCN(C(c2ccccc2)c2ccccc2)CC1	33%	-9%	-10%	-8%	13%	-13%
CCOC(=O)c1ccc(NC(=S)Nc2ccc3[nH]c(=O)[nH]c3c2)cc1	3%	40µM*	-6%	0%	/	-10%
O=C(CN1C(=O)/C(=C/c2ccco2)SC1=S)Nc1ccc(O)c(C(=O)O)c1	41%	50µM*	45µM*	/	25µM*	?
CCOc1ccc(CCNC(=O)COC(=O)/C=C/c2ccc(C)o2)cc1OCC	22%	56µM*	-38%	/	?	-26%
O=C(CC1C(=O)CCCC1=O)c1ccccc1	38%	?	-34%	?	45µM*	-9%
COc1cc(NC(=S)NC2CC(C)(C)NC(C)(C)C2)cc(OC)c1	26%	20%	-8%	-3%	24%[12.7 µM]	1%
CC(=O)c1ccc(NC(=O)CSc2cn(CC(=O)N3CCCCCC3)c3ccccc23)cc1	24%	/	?	/	-39%[59 µM]	-15%
O=c1[nH]cc(C#Cc2ccccc2)c2ncncc12	28%	/	/	/	/	-15%
CC/C(=N\NC(=O)Cc1ccc(Br)cc1)c1cccs1	57%	11%	-15%	/	56µM*	-12%
COc1ccccc1N1CCN(C(=O)CSc2nc(-c3ccc(C(C)C)cc3)no2)CC1	27%	/	-11%	/	?	-21%
COc1ccc(CC(=O)Nc2ccc(S(=O)(=O)Nc3cc(C)on3)cc2)cc1OC	12%	19%	11%	-1%	0%	-6%
COC(=O)[C@@]1(Cc2ccc(F)cc2)[C@H]2c3cc(C(=O)N(C)C)n(Cc4ccc(C)o4)c3C[C@H]2CN1C(=O)c1ccccc1	/	16µM*	/	/	/	/
O=C(Nc1ccc2nn(-c3ccccc3)nc2c1)c1ccc(-c2cccc(Cl)c2)o1	84%	/	-15%	/	14µM*	-22%
O=[N+]([O-])c1cc([N+](=O)[O-])c2oc(-c3ccccc3)c(Br)c2c1O	?	4%	35µM*	/	50µM*	45µM*
CCOC(=O)c1c(CN2CCOCC2)n(-c2ccccc2)c2cc(Br)c(O)c(CN(C)C)c12	-20%	5%	-5%	-3%	?	?
C/C(=N\Nc1nncc2ccccc12)c1ccc(OCC(=O)N(C)C)cc1	-18%	50µM*	?	/	45µM*	-24%
Cc1ccc(CN(C(=O)c2ccco2)C(C(=O)NC2CCCC2)c2ccc(N3CCOCC3)cc2)cc1 (configuration not stated)	19%	5%	-17%	-2%	28µM*	-14%
O=C(NCc1ccc(Cl)cc1)c1cnc2sc(N3CCCCCC3)nn2c1=O	-13%	/	-3%	/	12%[59 µM]	-17%
Cc1cccc(CSCCNC(=O)CN(c2ccccc2)S(=O)(=O)N(C)C)c1	59%	/	20%	/	30%[59 µM]	-3%
Cc1cccc(CNC(=O)c2cnc3sc(N4CCCCCC4)nn3c2=O)c1	-6%	/	-8%	/	20%[59 µM]	?
O=C(/C=C/c1ccccc1)N/C(=C/c1ccccc1)C(=O)Nc1ccc(C(=O)O)cc1	8%	11%	-6%	-4%	2%	50µM*
CN(CCC#N)C(=O)COC(=O)c1ccc2[nH]c3c(c2c1)CCCC3	18%	-3%	?	/	-49%	-28%
